Results on 103 compounds are retold here after ChEMBL document CHEMBL4513216, “Probing the Open Global Health Chemical Diversity Library for Multistage-Active Starting Points for Next-Generation Antimalarials” (ACS Infect Dis, 2020).

The structures appear in SMILES notation. Among all 65,000 compounds or so, about 2,100 (3.2%) showed an effect of 50% or more. The median lay at about -52%. The list comes from a sample in which strong results are over-represented; it also holds similar structures and randomly drawn compounds.

In the assay the test system is Plasmodium falciparum. As to the kind of experiment: Screen against P. falciparum Asexual Blood Stage (ABS), at 5uM. It counts as functional, Dd2. The note with it: tested at 5 uM.
For the compound `CC(C)N1CCCN(c2nc(-c3cccnc3)nc3c2cnn3C)CC1`, the INHIBITION is 43.8%. The value for `Cn1nc(COc2cccnc2)c2c1CCN(CC1CC1)C2` was -64%; that for `Cc1nc(COc2ccc(OC3CCCCNC3=O)cc2)oc1C` (stereo not drawn) was -151%; that for `CN(C)CCN1CCCC12CCN(C(=O)c1ccoc1)CC2` was -39%.

As for `COc1cccc(CN2CCCCCC2c2cccs2)c1O` (stereo not drawn), the INHIBITION is reported as 3.59%. The value for `CSc1ccc(C(=O)N2CCOCC2c2c(C)n[nH]c2C)o1` (stereo not drawn) was -159%. The figure for `COC(=O)CN1CCN(c2nc3c(s2)c(C)nn3C)C(C)C1=O` (stereo not drawn) is -88%.

With `N#Cc1ccc(NC2CCN(Cc3ccccn3)CC2)c(F)c1`, the INHIBITION was -118%.

As to `Cn1cc(CN2C[C@H]3CCC[C@@]3(COCC3CC3)C2)cn1`, the INHIBITION is 54.1%.

Regarding `CC(C)CC(C)NC1CCN(c2ccc(-c3cscn3)cc2)CC1` (stereo not drawn), the INHIBITION is reported as -115%. Take `O=S(=O)(Cc1cccc(Cl)c1)CC(O)Cn1cccn1` (stereo not drawn): the INHIBITION is on record as -0.894%. The value for `CNC(=O)NC(=O)CN1CCC(c2cccc(F)c2)C1` (stereo not drawn) was -92.5%; that for `CCS(=O)(=O)NC[C@]12COC[C@H]1CN(Cc1ccsc1)C2` was 19.6%; that for `O=C1NC(c2cccnc2)=NC12CCN(CCCc1ccccc1)CC2` was -84.2%. For the compound `c1ccc2c(c1)N(CC1CCOC1)CC21CCN(c2cnccn2)CC1` (stereo not drawn), the INHIBITION is reported as 69.9%. The figure for `CN(Cc1cccc(C(N)=O)c1)c1ncc(C#N)cc1Cl` is -76.1%; for `COc1c(CNCc2ccccc2CO)c(C)nn1C` it is -2.62%; for `CCCn1ncc(CN2C[C@@H]3CCCN3C[C@H]2Cc2ccccc2)c1C` it is 57.8%. Take `CCc1nc2ccccc2c(=O)n1CC1(O)CCN(S(C)(=O)=O)CC1`: the INHIBITION is on record as -59.6%. The figure for `c1ccc(CCNc2cccc(C3CCCNC3)n2)cc1` (stereo not drawn) is 66.8%; for `CC(C)NC(=O)C1CN(Cc2ccc(F)cc2)CC12CCOCC2` (stereo not drawn) it is -23.5%.

As to `COCC(=O)N1CCC(C(=O)c2cc(C)cnc2N)CC1`, the INHIBITION is on record as -65.6%. Regarding `CCc1cnc(CNC(=O)NCCc2ccc(O)cc2)s1`, the INHIBITION is recorded as -13.3%. The figure for `Cc1nccn1-c1cccc(C2CCCN(C3CCCCC3)C2)n1` (stereo not drawn) is 44.3%. Take `CC(C)(C)n1ncc(NCc2ccccc2)c(Cl)c1=O`: the INHIBITION is listed as -43.4%. Consider `Nc1cc(-c2c[nH]nc2C2CCCCN2C(=O)C2CCCC2)ccn1` (stereo not drawn), for which the INHIBITION was -12.7%. As for `O=C(c1ncoc1C1CC1)N1CCN(CCOc2ccccc2)CC1`, the INHIBITION was -35.9%. The value for `CC(NCC1(N(C)C)CCOCC1)c1ccc(SC(F)F)cc1` (stereo not drawn) was 52.35%; that for `CN(CCc1ccccc1)c1cnn(C)c(=O)c1Br` was -12.3%; that for `Cn1cc(CN2CCOC3(CCCN(c4cccc(F)c4)C3)C2)cn1` (stereo not drawn) was -5.32%. On to `CC(=O)N(Cc1ncc(C)o1)C1CCN(Cc2nccn2C)C1` (stereo not drawn), for which the INHIBITION is -133%. Regarding `CC(=O)N(Cc1ncc(C(C)C)o1)C1CCN(Cc2cc(C)on2)C1` (stereo not drawn), the INHIBITION is recorded as -83.8%.

On to `Cc1cc(N[C@H]2CN(CC(C)(C)N3CCOCC3)C[C@@H]2C2CC2)ncn1`, for which the INHIBITION was determined as 48.9%. The value for `Cc1cnn(CCNCc2ccccc2OCc2ccccn2)c1` was 67%. With `CN(C)c1ncc(CNC(=O)Nc2ccccc2F)n1C`, the INHIBITION was found to be -31%. As for `Cc1cc(NCc2ccc(C#N)cc2)n2nc(C)cc2n1`, the INHIBITION is -88.7%. The value for `Cc1ncc(CN2CC[C@@](C)(O)[C@H](Oc3cccc(F)c3)C2)cn1` was -18.7%; that for `Cn1c(=O)cc(C(=O)NC(Cc2ccsc2)c2cccnc2)[nH]c1=O` (stereo not drawn) was -41.8%; that for `Cc1nn(CC(C)C)c(N(C)C)c1CNCc1ccc2c(c1)OCO2` was 54.6%. `Cc1cccc(CN2CCc3c(COCC(=O)N(C)C)nn(C)c3C2)n1`: the INHIBITION is -107%. Turning to `COc1c(CNC2(c3noc(C)n3)CCC2)c(C)nn1C`, the INHIBITION was -55.5%.

For the compound `O=C(CNC(=O)c1cnccn1)Nc1ncc[nH]1`, the INHIBITION came out at -51.8%.

For the compound `CCN1CC(C(=O)NCCOc2ccc3c(c2)OCO3)CC1=O` (stereo not drawn), the INHIBITION is reported as -196%. The value for `Cc1ccc(O)c(CNCC(C)c2nc3ccccc3o2)n1` (stereo not drawn) was 63.2%. For the compound `CC(C)(C)C(=O)N1C[C@H](c2ccsc2)[C@H]2CN(Cc3cccs3)CC[C@H]21`, the INHIBITION is reported as 29.8%.

For `Cc1cc(NC(=O)CN2CCCC2c2noc(C)n2)n(C(C)(C)C)n1` (stereo not drawn), the INHIBITION is -108%. The value for `CC(CN1CCCCCC1)NCc1cc(-c2ccco2)on1` (stereo not drawn) was 18%; that for `O=C(CCCOc1cccc(F)c1)N1CCCC(n2cccn2)C1` (stereo not drawn) was -31.5%; that for `CCS(=O)(=O)N1CCC2(CCN(Cc3cccc(OC)c3)CC2)CC1` was 68.4%. The figure for `CN1CCOC(CNCCOc2cccc(C#N)c2)C1` (stereo not drawn) is -70.4%; for `Cc1cc(CN2CCOC(Cn3nc(C)cc3C)C2)on1` (stereo not drawn) it is 46.7%; for `c1nc(NCc2cc3n(n2)CCN(C2CCCCC2)C3)c2nc[nH]c2n1` it is -10.3%. As for `OC1(CN2CCN(c3cccc(C(F)(F)F)c3)CC2)CNCCOC1` (stereo not drawn), the INHIBITION came to 57%.

Regarding `CCS(=O)(=O)NCCNCc1ccc(Cl)c2cccnc12`, the INHIBITION turned out to be 61.5%. As to `Cc1ccc2c(c1)OCCCC2NCc1nnc2n1CCCCC2` (stereo not drawn), the INHIBITION is recorded as -139%. The figure for `OCCC1CN(c2nc(-c3ccncc3)nc3c2CCNCC3)CCO1` (stereo not drawn) is -97.5%; for `FC(F)(F)Cn1cc(NCc2cscn2)cn1` it is -19.1%; for `Fc1cccc(CN2CCOC3(COCCN(CC4CC4)C3)C2)c1` (stereo not drawn) it is 63.4%. As for `CC1(C(=O)N2CCOCC2)CN(C2CCCCC2)CCO1` (stereo not drawn), the INHIBITION worked out at -82.9%. As to `CCn1cc2c(n1)CN(Cc1ccc(C)o1)CC2COCC1CC1` (stereo not drawn), the INHIBITION was -68.6%. As for `CCC1=NC(SCC(=O)c2ccccc2)c2cc(CC)sc2N1` (stereo not drawn), the INHIBITION is listed as -23.2%. The value for `COc1cccc(OCCNCc2ccccc2)c1` was 34.7%.

Consider `CCCn1c(NCCc2ccccc2)nc2c(C)nn(C)c2c1=O`, for which the INHIBITION was -42.9%. The figure for `CN(C)Cc1ccnc(C2CCCN2Cc2ccc3ncccc3c2)n1` (stereo not drawn) is 42%. The value for `Cc1ccc(S(=O)(=O)N2CC[C@@H](O)C2)c(F)c1` was -13.3%.

For the compound `CC(NC1CCN(CCS(C)(=O)=O)CC1)c1cnn(C(C)C)c1` (stereo not drawn), the INHIBITION was -83.1%. The figure for `COc1ccccc1CN1CCCC2(Cc3ccccc3CNC2=O)C1` (stereo not drawn) is 54.5%. Take `Cc1c[nH]nc1C1CCCCN1C(=O)CCn1nccc1C` (stereo not drawn): the INHIBITION was -97%. The value for `Cc1cccc2c(CCNC(=O)NCC[S+](C)[O-])c[nH]c12` (stereo not drawn) was -103%; that for `COC[C@]1(O)CCN(C2CCN(c3ccc(F)c(F)c3)CC2)CC1(C)C` was 63.1%; that for `Fc1ccc(CN2CCCC3(COCCN(Cc4c[nH]nn4)C3)C2)cc1` (stereo not drawn) was 61.7%.

As for `CN(Cc1ccco1)[C@@H]1CN(Cc2ccc(F)cc2)[C@@H]2CCCO[C@H]12`, the INHIBITION came to 56.5%. The value for `O=S(=O)(N1CCCC1)N1C[C@@H](c2cccc(F)c2)[C@@H]2NCCCCC[C@H]21` was 25.3%; that for `c1cncc(-c2noc(CNc3ncnc4c3CCNCC4)n2)c1` was -88.2%; that for `Nc1cc(-c2c[nH]nc2C2CCN(C(=O)C3CCCC3)C2)ccn1` (stereo not drawn) was -27.3%. Consider `CCOc1ccccc1C(N)CC(C)C` (stereo not drawn), for which the INHIBITION is 33.2%. Turning to `CCn1cc2c(n1)CN(Cc1sccc1C)CC2COCC1CC1` (stereo not drawn), the INHIBITION is reported as -6.58%. The figure for `COCCN1CC[C@@H](O)[C@@H]1Cc1ccccc1` is -32.4%.

As for `Cc1cnc(N2CCC3(CC2)CC3CNC(=O)C2CCC2)nc1` (stereo not drawn), the INHIBITION was -57.8%.

Take `Cc1cc(C(=O)N2C[C@@H]3COC[C@]3(CN(C)C)C2)sc1C`: the INHIBITION is listed as -113%. Consider `O=C(c1ccsc1)N1CCc2ncc(Cn3cncn3)n2CC1`, for which the INHIBITION is reported as -17.9%. `CCCNC(c1cccnc1)c1ccc(F)c(C)c1` (stereo not drawn): the INHIBITION is 57.9%. The value for `COc1ccc(-n2ccc(C(=O)NCCN3CCCC(C)C3)n2)cc1` (stereo not drawn) was 7.72%; that for `Cn1nccc1CCNC(=O)[C@H]1CNC[C@H](C(=O)N2CCCC2)C1` was -22.7%; that for `CCOCCNc1nc(-c2ccncc2)nc2c1CCNCC2` was -46.1%. The figure for `CC(C)N(CC1CCCN(CC(N)=O)C1)C(=O)OC(C)(C)C` (stereo not drawn) is -14.8%; for `CCOc1ccc(CSC(C)c2nc(C)no2)nc1` (stereo not drawn) it is -173%. The figure for `Cc1n[nH]c(SCCNC2CCN(c3nc4ccccc4s3)CC2)n1` is -196%; for `COc1ccc(Oc2ccc(C(F)(F)F)cn2)cc1CN1CCCC1` it is 51.7%; for `CC(CCc1ccccc1)NC(=O)CNCCCN(C)C` (stereo not drawn) it is -20.5%.

Regarding `CCc1cc(=O)[nH]c(-n2nc(C3CC3)cc2NC(=O)C2CC2)n1`, the INHIBITION is recorded as -66.5%. In the case of `CCOC(=O)CNC(=O)NCc1cc(C)n(-c2ccccc2OC)c1C`, the INHIBITION turned out to be -24.9%. As to `Cc1nnc(NCC2(c3ccccc3)CCC2)c(C#N)c1C`, the INHIBITION is reported as -32.2%.

Consider `COCCOc1ccccc1C(=O)N1CCCC(c2cc(C)[nH]n2)C1` (stereo not drawn), for which the INHIBITION is given as -15.2%. The figure for `CNC(=O)[C@@H](c1ccccc1OC)N1CCC[C@H]1C(=O)NCCN(C)C` is -199%; for `CCOC(=O)N1CCN(C(=O)c2cc(OCC)c3ccoc3c2)CC1` it is -79%; for `CC(NC(=O)N1CCN(c2ncccn2)CC1)c1ccc(C#N)cc1` (stereo not drawn) it is 19.1%.

With `CC(=O)N(Cc1ncc(C(C)C)o1)C1CCN(Cc2ccno2)C1` (stereo not drawn), the INHIBITION is listed as 45.7%. The value for `CCS(=O)(=O)CC(=O)NC(c1ccccc1)C1CCCC1` (stereo not drawn) was -30%; that for `CCCc1noc(CN2CCN(CCO)CC2)n1` was 50.5%; that for `CCCC(=O)N(CCCN1CCOCC1)c1nc2c(Cl)cccc2s1` was -1.93%. In the case of `Cc1cccc(C(C)C)c1NC(=O)CN(C)C(C)c1nccs1` (stereo not drawn), the INHIBITION is 10.7%. The value for `Cc1cccc(CN2C(=O)CC[C@@H]3[C@H]2CCN3Cc2ccc(F)cc2)n1` was -111%.
